Data: PubChem BioAssay (EPA / NIEHS)
Inconclusive results are not listed. The source made the active and inactive calls. How the source made its calls: active means hit-call score of the fitted dose curve at least 0.9, where 1 is the maximum; inconclusive means response in the unintended direction; inactive means score below 0.9.

target: Retinoic acid receptor alpha (Homo sapiens) (UniProt P10276); assay: ATG_RARa_TRANS: Attagene TRANS-FACTORIAL HepG2 Assay for human Retinoic Acid Receptor alpha (RARa) (AID 2283005)
Protocol: ATG_TRANS is a cell-based, multiplexed-readout assay that uses HepG2, a human liver cell line, with measurements taken at 24 hours after chemical dosing in a 24-well plate.ATG_RARa_TRANS is one of 30 assay component(s) measured or calculated from the ATG_TRANS assay. It is designed to make measurements of mRNA induction, a form of inducible reporter, as detected with fluorescence intensity signals by Reverse transcription polymerase chain reaction (RT-PCR) and Capillary electrophoresis technology.Data from the assay component ATG_RARa_TRANS was analyzed into 1 assay endpoint. This assay endpoint, ATG_RARa_TRANS, was analyzed in the positive analysis fitting direction relative to DMSO as the negative control and baseline of activity. Using a type of inducible reporter, measures of mRNA for gain-of-signal activity can be used to understand the reporter gene at the transcription factor-level as they relate to the gene RARA. Furthermore, this assay endpoint can be referred to as a primary readout, because this assay has produced multiple assay endpoints where this one serves a reporter gene function. To generalize the intended target to other relatable targets, this assay endpoint is annotated to the nuclear receptor intended target family, where the subfamily is non-steroidal.
Human liver HepG2 cells are transiently transfected with multiple reporter transcription units (MRTUs) in 6-well plates using FuGene 6 reagent (Roche; 3 ml FuGene/1 mg DNA). The MRTU constructs are regulated by a cis-regulating element (promoter). […] A major difference between the CIS and TRANS system is that in CIS activities of endogenous TFs are measured, whereas the TRANS assay evaluates changes in activities of exogenous, chimeric NR-Gal4 proteins. […] At the end of 24 hour incubation, total RNA was isolated using TriZol reagent (Invitrogen). The isolated RNA is then reverse-transcribed using oligo(dT) primer and Mo-MLV reverse transcriptase (Invitrogen) with DNAse I (Ambion) treatment for 30 min. The one-tenth of the produced cDNA was amplified by PCR using Taq DNA polymerase (Invitrogen) and two reporter sequence-specific primers. The PCR products were fluorescently labeled by primer extension with 6-arboxyfluorescein (6-FAM) 5'-labeled reporter sequence-specific primer (2 min at 95 C, 20 s at 68 C and 10 min at 72 C) and these products were digested with 5U of HpaI (New England Biolabs) for 2h at 37 C. The fragments were purified using Qiaquick PCR columns (Qiagen), analyzed on an ABI 3130xL genetic analyzer (Applied Biosystems) with peak positions identified by using a set of X-rhodamine (ROX)-labeled MapMarker1000 molecular weight standards (BioVentures). The raw capillary electrophoresis data was processed using Attagraph software (Attagene).

Retinoic acid receptor alpha (Homo sapiens), sequence (P10276 whole entry, looked up): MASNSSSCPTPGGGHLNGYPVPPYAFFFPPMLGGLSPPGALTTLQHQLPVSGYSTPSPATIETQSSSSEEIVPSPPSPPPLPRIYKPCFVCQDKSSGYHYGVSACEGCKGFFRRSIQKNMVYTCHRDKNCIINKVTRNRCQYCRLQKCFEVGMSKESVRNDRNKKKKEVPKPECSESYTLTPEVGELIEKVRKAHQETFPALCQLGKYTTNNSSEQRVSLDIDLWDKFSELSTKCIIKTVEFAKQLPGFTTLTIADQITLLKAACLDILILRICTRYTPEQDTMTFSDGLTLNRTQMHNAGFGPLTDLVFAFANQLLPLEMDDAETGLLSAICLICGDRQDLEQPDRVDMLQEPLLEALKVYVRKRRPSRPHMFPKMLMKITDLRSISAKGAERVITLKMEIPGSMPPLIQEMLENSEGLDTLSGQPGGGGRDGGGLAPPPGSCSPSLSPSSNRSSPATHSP

Row | SMILES | outcome
1 | FC(F)=C(F)C(F)(F)C(F)(F)C(F)(F)C(F)(F)C(F)(F)C(F)(F)F | inactive
2 | Cc1nccn1-c1ccc(Sc2cccc(C3(C(N)=O)CCOCC3)c2)cc1 | inactive
3 | CCCCC(CC)C(=O)OCCOCCOCCOC(=O)C(CC)CCCC (configuration not stated) | inactive
4 | NC(=O)N1c2ccccc2C=Cc2ccccc21 | inactive
5 | Cc1cccc(O)c1C | inactive
6 | OCc1c[nH]c2ccccc12 | inactive
7 | CCCCCCCC1CCC(=O)O1 (configuration not stated) | inactive
8 | O=C(O)CO | inactive
9 | CC(C)c1nnc2ccc(-c3ocnc3-c3cc(F)ccc3F)cn12 | inactive
10 | OCCC(F)(F)C(F)(F)C(F)(F)C(F)(F)F | inactive
11 | C[Si](C)(C)C(F)(F)C(F)(F)C(F)(F)F | inactive
12 | O=S(=O)(O)c1ccc(N=Nc2c(O)ccc3cc(S(=O)(=O)O)ccc23)cc1 | inactive
13 | S=P(N1CC1)(N1CC1)N1CC1 | inactive
14 | c1ccc2c(c1)-c1cccc3c1c-2cc1ccccc13 | inactive
15 | OCc1ccccc1 | inactive
16 | O=S(=O)(O)CCC(F)(F)C(F)(F)C(F)(F)C(F)(F)C(F)(F)C(F)(F)F | inactive
17 | FC(F)(F)COC(OCC(F)(F)F)OCC(F)(F)F | inactive
18 | CC(C)CC(C)O (configuration not stated) | inactive
19 | OC[C@H]1O[C@@H]2O[C@H]3[C@H](O)[C@@H](O)[C@@H](O[C@H]4[C@H](O)[C@@H](O)[C@@H](O[C@H]5[C@H](O)[C@@H](O)[C@@H](O[C@H]6[C@H](O)[C@@H](O)[C@@H](O[C@H]7[C@H](O)[C@@H](O)[C@@H](O[C@H]1[C@H](O)[C@H]2O)O[C@@H]7CO)O[C@@H]6CO)O[C@@H]5CO)O[C@@H]4CO)O[C@@H]3CO | inactive
20 | O=C(O)c1cccc(C(=O)O)c1 | inactive
21 | O=C(Cl)C(F)(F)C(F)(F)C(F)(F)C(=O)Cl | inactive
22 | CCCCCCCC/C=C\CCCCCCCC(=O)OC[C@@H](O)[C@H]1OC[C@H](O)[C@H]1O | inactive
